Sampled rows, rich in hits. Any-hit rate of the full collection: about 1.2%.
TrxR1 substrate = is turned over as a substrate by rat TrxR1; O89049; purified TrxR1 substrate turnover, NADPH consumption readout; Potency, µM (highest dose often 114 µM); 0.01% of 390,000 active; also: nearly all actives have a fitted effect of over 50% in size
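Rat TrxR1, dispensed at 90 nM, was prereduced with 400 uM NADPH (final) for 5 min at ~22 deg C, then incubated with compound 15 min before 400 uM selenite. A first-read NADPH fluorescence drop versus no-compound background flagged substrates.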
TrxR1 inh = inhibitors of rat thioredoxin reductase 1 | recombinant rTrxR1, NADPH fluorescence consumption, selenite substrate | O89049 | 1% of 390,000 active | Potency, µM (series often up to 114 µM), usual class: inhibitors; also: nearly all actives have a fitted effect of over 65% in size
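Rat TrxR1 (90 nM in the dispensed reagent) was pre-reduced with 400 uM NADPH for 5 min at room temperature, then incubated with compound for 15 min. After 400 uM selenite was added, NADPH fluorescence (Ex 340/Em 450 nm) was followed for 8 min.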
mIDH1 inhibitor = inhibitors of human mutant IDH1 R132H | O75874 | IDH1-R132H enzyme, NADPH consumption, diaphorase/resazurin fluorescence | Potency, µM (titrated, usually from 76.6 µM), usual class: inhibitors | 0.093% of 390,000 active | AID 602179; also: nearly all actives have a fitted effect of over 65% in size
Target sequence (O75874 whole entry R132H, stated change not applied): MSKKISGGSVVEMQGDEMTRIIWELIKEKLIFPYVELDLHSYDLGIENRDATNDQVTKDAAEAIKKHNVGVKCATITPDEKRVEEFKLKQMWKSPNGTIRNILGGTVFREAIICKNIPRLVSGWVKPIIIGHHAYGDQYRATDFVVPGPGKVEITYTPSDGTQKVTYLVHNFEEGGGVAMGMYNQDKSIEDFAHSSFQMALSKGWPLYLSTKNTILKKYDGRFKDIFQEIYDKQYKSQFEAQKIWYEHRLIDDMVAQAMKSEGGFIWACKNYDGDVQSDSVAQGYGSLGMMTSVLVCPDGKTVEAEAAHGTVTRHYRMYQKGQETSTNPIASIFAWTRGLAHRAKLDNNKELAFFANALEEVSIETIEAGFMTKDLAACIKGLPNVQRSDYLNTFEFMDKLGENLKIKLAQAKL
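IDH1-R132H (0.5 ug/mL) preincubated 30 min with compound, then NADPH (0.016 mM) and alpha-KG (2 mM) added; 80 min at RT, pH 7.5. Remaining NADPH coupled via diaphorase/resazurin to fluorescence (540/590 nm); concentration-response curves normalized to no-enzyme control.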
GLS inh = blocks human kidney-isoform glutaminase activity | AID 624170 | Potency, µM (top dose mostly 45.5 µM), usual class: inhibitors | 0.21% of 410,000 active | GLS enzymatic activity, qHTS titration
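Coupled fluorescence readout: glutamate oxidase/HRP/Amplex Red detect glutamate formed by hKGA from L-glutamine (1 mM solution added). Buffer 45 mM KH2PO4 pH 8.2, 0.02% Tween-20; reads at t0 and 30 min RT.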
A number is an active result; ! = repeats disagree; [ ] = dose if it differs, or a comment. Calls follow the shape of the dose curve; as a rule, active = well fitted curve in the direction sought with a large enough effect; inconclusive = small, poorly fitted or top-dose-only effect, or another doubt; inactive = no such curve, though single readings can be large; an effect the other way counts as inactive or inconclusive.

`CC(=O)Nc1ccc(C(=O)Nc2nc(-c3cccnc3)cs2)cc1` gave TrxR1 substrate inactive, TrxR1 inh inactive, mIDH1 inhibitor inactive and GLS inh inactive.
Screening O=C(CSc1nnc(-c2cnccn2)n1Cc1ccco1)c1ccccc1 returned TrxR1 substrate inactive, TrxR1 inh 56.2µM and mIDH1 inhibitor inactive.
Screening CCOC1=C2[C@@H](CN(S(=O)(=O)c3ccc(C)cc3)[C@H]2c2ccccc2Cl)[C@H]2C(=O)N(Cc3ccccc3)C(=O)[C@H]2C1 returned GLS inh inactive.
O=C(COC(=O)c1cc(NS(=O)(=O)c2cccs2)ccc1O)Nc1ccc(F)c(F)c1F was read as TrxR1 substrate inactive, TrxR1 inh inactive, mIDH1 inhibitor inactive and GLS inh 13µM.
Screening O=C(Nc1cccc2cccnc12)c1ccc(-c2cccc(Cl)c2)o1 returned TrxR1 substrate inactive, TrxR1 inh inactive, mIDH1 inhibitor inactive and GLS inh inactive.
Screening COC(=O)c1ccccc1NC(=O)Cc1nc(-c2ccc(OC)cc2)no1 returned TrxR1 substrate inactive, TrxR1 inh inactive, mIDH1 inhibitor inactive and GLS inh inactive.
Cc1ccc(/C=C/C(=O)Nc2cc(=O)n(C)c(=O)n2C)o1 was read as TrxR1 substrate inactive, TrxR1 inh 7.9µM, mIDH1 inhibitor inactive and GLS inh inactive.
CC(=O)c1ccc(OCc2cc(C(=O)N(C)Cc3ccccn3)no2)cc1 was read as TrxR1 substrate inactive, TrxR1 inh 50.1µM, mIDH1 inhibitor inactive and GLS inh inactive.
COc1ccccc1NC(C)C(=O)c1c[nH]c2ccccc12 (stereo not drawn) was read as TrxR1 substrate inactive and TrxR1 inh inactive.
`O=C(NCCc1ccccc1)C(c1cccs1)N(C(=O)CCl)c1ccc(Cl)cc1` (stereo not drawn) gave TrxR1 substrate inactive, TrxR1 inh 3.2µM, mIDH1 inhibitor inactive and GLS inh inactive.
O=C(CCN1C(=O)NC2(CCCC2)C1=O)Nc1ccc(-c2nc3ccccc3s2)cc1 was read as TrxR1 substrate inactive, TrxR1 inh inactive, mIDH1 inhibitor inactive and GLS inh inactive.
For CC(C)(C)n1ncc2c(=O)n(Cc3ccc(Cl)c(OC(F)(F)F)c3)cnc21 the results were TrxR1 substrate inactive and TrxR1 inh inactive.
Screening CCc1ccc(S(=O)(=O)/N=C2/C=C(Sc3ncn[nH]3)C(=O)c3ccccc32)cc1 returned TrxR1 substrate 7.94µM, TrxR1 inh inconclusive, mIDH1 inhibitor inactive and GLS inh inactive.
For O=C(O)c1cccc2cccc(-c3c4ccc(=O)c(O)c-4oc4c(O)c(O)ccc34)c12 the results were TrxR1 substrate inactive, TrxR1 inh inactive[11.4 µM], mIDH1 inhibitor inactive and GLS inh 1.78µM.
Screening CN(C)c1ccc(CN(CC2CCCO2)C(=O)COc2ccccc2Cl)cc1 (stereo not drawn) returned TrxR1 substrate inactive, TrxR1 inh inactive, mIDH1 inhibitor inactive and GLS inh inactive.
Cc1cccc(N(CC(=O)NCCSCc2ccco2)S(=O)(=O)c2ccccc2)c1 was read as TrxR1 substrate inactive, TrxR1 inh 11.2µM, mIDH1 inhibitor inactive and GLS inh inactive.
Cc1cc(=O)oc2c(CN3CCOCC3)c(O)ccc12 was read as TrxR1 substrate inactive, TrxR1 inh 56µM, mIDH1 inhibitor inactive and GLS inh inactive.
Screening CC(=O)NCCCC(=O)NNC1CC(=O)N(c2cccc(Cl)c2)C1=O (stereo not drawn) returned TrxR1 substrate inactive, TrxR1 inh 14.1µM, mIDH1 inhibitor inactive and GLS inh inactive.
`CN1CCN(C2=C(Cl)C(=O)N(c3ccc(Cl)c(Cl)c3)C2=O)CC1` gave TrxR1 substrate inactive, TrxR1 inh 16µM, mIDH1 inhibitor inactive and GLS inh inactive.
For O=C(CN1CCN(S(=O)(=O)c2ccc(F)cc2)CC1)Nc1ccc2c(c1)OCO2 the results were TrxR1 substrate inactive, TrxR1 inh inactive, mIDH1 inhibitor inactive and GLS inh inactive.
Screening O=C(Nc1ccc(C(O)c2ccccc2)cc1)[C@H]1C[C@H](O)[C@@H](CO)O1 (stereo partly drawn) returned GLS inh inactive.
COc1ccc(S(=O)(=O)N2CCCOC2CNC(=O)C(=O)NCCO)cc1 (stereo not drawn) was read as mIDH1 inhibitor inactive and GLS inh inactive.
Screening CCN(CC)c1ccc(/C=C2/SC(=O)N(C(C)C)C2=O)o1 returned TrxR1 substrate inactive, TrxR1 inh 3.16µM, mIDH1 inhibitor inactive and GLS inh inconclusive.

Screening results: PubChem, National Center for Advancing Translational Sciences (NCATS)
